DT40 TDP1 CPT: growth inhibition of DT40 Tdp1-/-;hTDP1 cells with camptothecin (screen for TDP1 inhibitors). chicken DT40 Tdp1-/-;hTDP1 cells + 20 nM CPT, ATP luminescence, 48 h. Potency, µM (highest dose often 46.2 µM), for inactives: at the highest dose activity change, negative = growth inhibition, most hits filed as inhibitors. actives 12% (n = 420,000). AID 686979; further: potency means the concentration at half of the fitted maximal effect; nearly all actives have a fitted effect of over 55% in size
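Chicken DT40 Tdp1-/- cells stably complemented with human TDP1 were seeded at 400 cells/well in medium containing 20 nM camptothecin, exposed to pin-transferred compounds, and grown at 37 °C for at least 48 hr. Viability was read as ATP luminescence.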
IL1B secr inh: inhibitors of inflammasome signaling (IL-1 beta secretion). THP-1 LPS/ATP IL-1B secretion, AlphaLISA, 16 h; hits give low values. activity change, % at 57.5 µM. actives 4.7% (n = 360,000). AID 743279; in the data active means activity change below about -50%; inconclusive means mostly about -30% to -49%
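THP-1 cells pretreated 1 hr with compounds (up to 57.5 uM final), then stimulated with LPS (250 ng/mL final) plus ATP (1.25 mM final); secreted IL-1B measured by AlphaLISA after 16 hr, decreased signal indicating inhibition.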
HT1080 IDH1KD tx: kills HT-1080 cells with IDH1 knockdown. HT-1080 IDH1 knockdown viability, ATP luminescence, 48 h. Potency, µM (titrated, usually from 46.1 µM), without a hit: at the top dose activity, negative = toxicity, actives largely listed as cytotoxic. actives 2% (n = 360,000). AID 686971;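 further: potency means the concentration at half of the fitted maximal effect; 0% = DMSO wells and -100% = cell-free medium wells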
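Cytotoxicity counter-line: IDH1KD HT-1080, 48 h, CellTiter-Glo. Curves classed by r2, magnitude and activity.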
DT40 TDP1 no CPT: qHTS for Inhibitors of human tyrosyl-DNA phosphodiesterase 1 (TDP1): qHTS in cells in absence of CPT | DT40 Tdp1-/- hTDP1 cells, no CPT, ATP luminescence, 48 h | Potency, µM (doses to about 46.2 µM), for inactives: top-dose activity change, negative = growth inhibition, most hits filed as inhibitors | actives 15% (n = 420,000); further: potency means the concentration at half of the fitted maximal effect; nearly all actives have a fitted effect of over 55% in size
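Compound effects on proliferation are scored in DT40 Tdp1-/-;hTDP1 cells in the absence of CPT. ATP levels (CellTiter-Glo luminescence) are recorded after a ≥48 hr, 37 °C incubation.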
HT1080-NT tox: kills 2HG-producing HT-1080-NT fibrosarcoma cells. Potency, µM (series often up to 46.1 µM), for inactives: at the highest dose activity, negative = less viability, hits mostly cytotoxic. HT-1080-NT fibrosarcoma viability, CellTiter-Glo ATP luminescence, 48 h. actives 1.6% (n = 360,000);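 further: NT is the 2HG producing partner of a matched IDH1 knockdown line; potency means the concentration at half of the fitted maximal effect; 0% = DMSO-treated cells and -100% = media-only wells without cells; nearly all actives have a fitted effect of over 55% in size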
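Luminescent CellTiter-Glo readout after 48 hours of compound exposure at 37 degrees C defined viability of HT-1080-NT cells. Activity was normalized to DMSO wells and cell-free media wells; concentration-response curves were fitted and assigned curve classes.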
ELG1 DNA repair: ELG1-dependent DNA repair inhibition; HEK293T ELG1-luciferase reporter, luminescence, 16 h; DNA damage induced by 5-fluorouridine; Potency, µM (titrated, usually from 46.1 µM), for inactives: at the highest dose activity change, negative = inhibition, actives largely listed as inhibitors; actives 2.3% (n = 330,000); AID 504467; further: potency means the concentration at half of the fitted maximal effect; nearly all actives have a fitted effect of over 55% in size
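Overnight (16 hr) co-exposure of 2,000 cells/well to 5-fluorouridine and compound at 37 °C preceded detection. Luciferase was quantified via ONE-Glo luminescence; loss of signal denotes inhibition.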
Starred values were filed as active, the others as inactive; ? = inconclusive; · = no result given; ! = a repeat was not active. Sampled rows, rich in hits. Any-hit rate of the full collection: about 19%. Unless noted, the call rests on the fitted dose curve; in most records, active means well fitted curve in the direction sought with a large enough effect; inconclusive means small, poorly fitted or top-dose-only effect, or another doubt; inactive means no such curve, though single readings can be large; an effect the other way counts as inactive or inconclusive. Unless noted, on the % scale 0 is the no-effect control and ±100 the full control effect.

SMILES | DT40 TDP1 CPT | IL1B secr inh | HT1080 IDH1KD tx | DT40 TDP1 no CPT | HT1080-NT tox | ELG1 DNA repair
Cc1cccc(C(=O)N2CCCC(N3CCN(c4ccc(F)cc4)CC3)C2)n1 (stereo not given) | -28% | 58 | -5% | -21% | 0% | -5%
COc1cc(-c2cc(C(=O)Nc3ccc(S(N)(=O)=O)cc3)c3ccccc3n2)cc(OC)c1OC | 4.1µM* | ? | -1% | 3.7µM* | -10% | ?
CCC(=O)Nc1ccc(N2CCN(S(C)(=O)=O)CC2)cc1 | -11% | 13 | -9% | -3% | 0% | 25%
CCOc1ccc(CN(C)C(=O)[C@H](C)NC(=O)c2ccco2)cc1OC | 13% | 27 | 17% | -3% | 18% | -4%
O=[N+]([O-])c1cc(S(=O)(=O)Nc2ccccc2)ccc1N1CCN(c2ccccc2)CC1 | ? | -64* | ? | ? | ? | ?
CCC(=O)N(Cc1cc2cc(OC)ccc2[nH]c1=O)c1ccc(C)cc1 | ? | -13 | 4% | 10µM* | -14% | -20%
CCc1nc(C)cn1S(=O)(=O)c1ccc(Cl)c(Cl)c1Cl | 18µM* | -25 | -16% | 21µM* | -19% | 16%
Nc1cc(C(Cl)=C(Cl)Cl)c(S(N)(=O)=O)cc1S(N)(=O)=O | 2% | 36 | 0% | 1% | 23% | 9%
CCN(CC)S(=O)(=O)c1ccc2c(c1)c(=O)c(C(=O)N1CCN(c3ccc(F)cc3)CC1)cn2C | -17% | · | · | -27% | · | ·
O=c1c2ccccc2oc2cc(O)c(C3COCC(CO)C(O)C(O)C3O)c(O)c12 (stereo not given) | 10% | · | · | 0% | · | ·
COc1ccc(Cc2noc(CN3CCCC(C(=O)c4cccs4)C3)n2)cc1OC (stereo not given) | 4% | 0 | -16% | ? | -4% | 18µM*
COc1ccccc1OCCn1cc(C(=O)c2cccs2)c2ccccc21 | ? | · | · | 10µM* | · | ·
CCOc1ccc(C2C(C(N)=O)=C(C)Nc3nc(-c4ccc(OC)cc4)nn32)cc1 (stereo not given) | -2% | · | · | -7% | · | ·
Cc1ccc(NC(=O)CN2C(=O)c3ccccc3S2(=O)=O)cc1C | 2% | 21 | -15% | 9% | -4% | ?
COc1ccccc1C(=O)Nc1ccc2c(c1)nc(CN1CCCCC1)n2C | ? | -16 | 16% | 23µM*! | 15% | -12%
O=C(Nc1ccccc1[N+](=O)[O-])C1(c2ccccc2)CCOCC1 | ? | 7 | 1% | 16µM* | -1% | 14%
CCOC(=O)c1c(NC(C)=O)c2c3c(sc2n1Cc1nc(-c2cccc(C)c2)oc1C)CCCC3 | 3.7µM* | · | · | ? | · | ·
CC(=O)c1ccc(NC(=O)CSc2ccsc2[N+](=O)[O-])cc1 | 8% | -13 | -2% | -3% | 5% | ?
OC1(c2ccc(Cl)cc2)CN(c2ccccc2)C2=[N+]1CCS2 (stereo not given) | -30% | -78* | ? | ? | -30% | -2%
CCOC(=O)c1c(NC(=O)COC(=O)/C=C/c2ccccc2)sc(C(=O)NC)c1C | 1% | -5 | 10% | -9% | 3% | 5%
CC(C)(C)C1CCc2nc(NC(=O)Cc3ccc(Cl)cc3)sc2C1 (stereo not given) | 6.5µM* | · | · | 7.3µM* | · | ·
O=C(O)c1ccccc1-c1nc2ccccc2[nH]1 | -1% | 0 | -3% | -24% | -20% | ?
COc1ccc(-c2nnc(N3CCC(C)CC3)c3ccccc23)cc1 | ? | 3 | 9% | 16µM* | 7% | -4%
COc1cc(C(=O)Oc2cccc(C(=S)N3CCOCC3)c2)cc(OC)c1OC | -21% | -7 | 0% | -17% | -2% | ?
CCOc1cc(N2CCOCC2)c(OCC)cc1NC(=O)COC(=O)CCOc1cc(C)ccc1C | ? | -86* | -5% | 23µM* | -8% | -9%
SMILES | DT40 TDP1 CPT | IL1B secr inh | HT1080 IDH1KD tx | DT40 TDP1 no CPT | HT1080-NT tox | ELG1 DNA repair
C/C(=N\NC(=O)c1nnn(-c2nonc2N)c1CSc1ccc(C)cc1)c1cccs1 | -18% | -6 | 0% | ? | -2% | ·
COC(=O)c1cccc(S(=O)(=O)N2CCC(NC(=O)NC34CC5CC(CC(C5)C3)C4)CC2)c1 | 23µM* | -13 | -1% | 21µM* | 1% | ?
COCCn1c(C)cc(/C=C(\C#N)C(=O)OCC(=O)Nc2ccc(S(N)(=O)=O)cc2)c1C | -22% | 26 | -15% | -24% | 0% | 0%
O=c1c(Cl)c(N2CCC3(CC2)OCCO3)cnn1C12CC3CC(CC(C3)C1)C2 | ? | 4 | 4% | 13µM* | 1% | 0%
C#CCOCCOCCOCCNc1nc(N2CCN(C(=O)CCCCCCCCCCNC(=O)[C@@H]([C@H](C)O)n3cc(C)nn3)CC2)nc(N2CCN(C(=O)CCCCCCCCCCNC(=O)[C@@H]([C@H](C)O)n3cc(C)nn3)CC2)n1 | ? | -18 | 21µM* | 23µM* | -27% | ?
Cc1ccc(Sc2cnn(-c3ccccc3)c(=O)c2Cl)cc1 | ? | ? | -8% | 29µM* | -13% | -3%
COCCOc1ccc(C(F)(F)F)cc1NC(=O)CN1C(=O)NC2(CCc3ccccc32)C1=O (stereo not given) | -1% | -20 | 2% | ? | -7% | 14%
COc1ccc(N=C2SCC(=O)N2C)cc1 | -10% | -27 | 4% | 4% | 1% | ·
CC(C)NC[C@@H](O)COc1ccc(CCOCC2CC2)cc1 | 11% | · | · | -10% | · | ·
Cc1ccc(-n2nc3c(N4CCC(C(=O)NCCc5ccco5)CC4)nnc(C)c3c2C)cc1 | 21µM* | -18 | ? | ? | ? | 0%
Cc1ccc(C(C(=O)NCC2CCCO2)N(C(=O)c2snc(C(N)=O)c2N)c2ccccc2F)o1 (stereo not given) | ? | ? | -1% | ? | -1% | 0%
NC(=O)N/N=C/c1ccc(-c2cccc(C(F)(F)F)c2)o1 | -3% | -6 | -4% | -2% | -13% | -12%
COc1ccc(CCNC(=O)c2cc3c(-c4ccccc4F)nn(C)c3s2)c(OC)c1 | 6.5µM* | · | · | 5.8µM* | · | ·
Cc1ccc(OCCn2cc(C(=O)c3cccs3)c3ccccc32)cc1 | 18µM* | · | · | 13µM* | · | ·
O=C(C1CCC1)N1CCN(S(=O)(=O)c2ccc(F)cc2)CC1 | -27% | 4 | 3% | -25% | 0% | 26%
O=C(c1cccnc1)N1N=C(C2CCCCC2)CC1(O)C(F)(F)F (stereo not given) | 6.5µM* | -8 | 7% | 8.2µM* | 4% | -4%
CC(=O)C1=CCC(c2ccccc2)N(S(=O)(=O)c2ccc(Cl)cc2)C1 (stereo not given) | ? | ? | ? | 15µM* | ? | ·
